Test results taken from PubChem BioAssay AID1159580 (chemical genetic matrix, 2015).
Among all 5,500 compounds or so, about 2,000 (36%) were called active. Another 18% or so got no clear call; they are omitted. No stated cut-off is given here; in the data, active means normalized growth mostly below about 0.91 (no sharp cut-off); inconclusive means no clear call, values can overlap the other calls; inactive means mostly above about 0.92. The list shows a part of the results.

Assay: chemical genetic growth profiling, strain panel (AID 1159580);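 further: tested at 20 µM; growth read once vehicle control cultures reached saturation at 30 °C; 1 = growth at the plate median or of vehicle wells; lower values mean less growth of the strain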
Conditions: growth OD

Measured: normalized growth

CC(=O)O[C@@H]1CC2C(C)(C)C(=O)C=C[C@]2(C)C2CC[C@@]3(C)[C@H](c4ccoc4)OC(=O)[C@H]4O[C@]43[C@@]21C (stereo partly drawn)
inactive: S. cerevisiae deletion strains, locus YJR066W, strain TOR1, active compounds read low 0.932 | S. cerevisiae deletion strains, locus YKL009W, strain mrt4, active compounds read low 1.07 | S. cerevisiae deletion strains, locus YKL068W, active compounds read low 1 | S. cerevisiae deletion strains, locus YKL085W, strain MDH1 (second series), active compounds read low 1.03 | S. cerevisiae deletion strains, locus YKL085W, strain MDH1, active compounds read low 1.03 | S. cerevisiae deletion strains, locus YKL160W, strain elf1, active compounds read low 1.02 | S. cerevisiae deletion strains, locus YKR001C, strain vps1, active compounds read low 0.975 | S. cerevisiae deletion strains, locus YKR026C, strain gcn3, active compounds read low 0.985 | S. cerevisiae deletion strains, locus YKR091W, strain srl3, active compounds read low 1 | S. cerevisiae deletion strains, locus YLL001W, strain dnm1, active compounds read low 0.972 | S. cerevisiae deletion strains, locus YLL026W, active compounds read low 1.01 | S. cerevisiae deletion strains, locus YLL041C, strain sdh2, active compounds read low 0.992 | S. cerevisiae deletion strains, locus YLR027C, strain aat2, active compounds read low 1.02 | S. cerevisiae deletion strains, locus YLR039C, strain RIC1, active compounds read low 0.877 | S. cerevisiae deletion strains, locus YLR058C, strain SHM2, active compounds read low 1 | S. cerevisiae deletion strains, locus YLR102C, strain apc9, active compounds read low 0.993 | S. cerevisiae deletion strains, locus YLR113W, strain HOG1, active compounds read low 0.987 | S. cerevisiae deletion strains, locus YLR221C, strain rsa3, active compounds read low 0.989 | S. cerevisiae deletion strains, locus YLR258W, strain gsy2, active compounds read low 1.01 | S. cerevisiae deletion strains, locus YLR262C, strain YPT6 (second series), active compounds read low 0.927 | S. cerevisiae deletion strains, locus YLR262C, strain YPT6, active compounds read low 0.962 | S. cerevisiae deletion strains, locus YLR268W, strain sec22, active compounds read low 1 | S. cerevisiae deletion strains, locus YLR320W, strain mms22, active compounds read low 0.954 | S. cerevisiae deletion strains, locus YLR330W, strain CHS5, active compounds read low 1.01 | S. cerevisiae deletion strains, locus YLR342W, strain FKS1 (second series), active compounds read low 0.966 | S. cerevisiae deletion strains, locus YLR342W, strain FKS1, active compounds read low 1.01 | S. cerevisiae deletion strains, locus YLR357W, strain rsc2, active compounds read low 1.12 | S. cerevisiae deletion strains, locus YLR370C, strain arc18, active compounds read low 1 | S. cerevisiae deletion strains, locus YLR371W, strain rom2, active compounds read low 0.989 | S. cerevisiae deletion strains, locus YLR384C, strain iki3, active compounds read low 1.02 | S. cerevisiae deletion strains, locus YLR418C, strain cdc73, active compounds read low 1.04 | S. cerevisiae deletion strains, locus YML016C, strain PPZ1, active compounds read low 0.999 | S. cerevisiae deletion strains, locus YML032C, strain rad52, active compounds read low 0.993 | S. cerevisiae deletion strains, locus YML120C, strain ndi1, active compounds read low 0.965 | S. cerevisiae deletion strains, locus YML124C, strain tub3, active compounds read low 0.979 | S. cerevisiae deletion strains, locus YMR058W, strain fet3, active compounds read low 0.983 | S. cerevisiae deletion strains, locus YMR078C, strain ctf18, active compounds read low 0.983 | S. cerevisiae deletion strains, locus YMR125W, strain sto1, active compounds read low 1.07 | S. cerevisiae deletion strains, locus YMR129W, active compounds read low 1 | S. cerevisiae deletion strains, locus YMR205C, strain PFK2, active compounds read low 0.981 | S. cerevisiae deletion strains, locus YMR223W, strain ubp8, active compounds read low 1 | S. cerevisiae deletion strains, locus YMR231W, strain pep5, active compounds read low 1.01 | S. cerevisiae deletion strains, locus YMR263W, strain SAP30, active compounds read low 0.993 | S. cerevisiae deletion strains, locus YMR307W, strain GAS1, active compounds read low 0.918 | S. cerevisiae deletion strains, locus YNL067W, strain RPL9B, active compounds read low 1.01 | S. cerevisiae deletion strains, locus YNL071W, strain lat1, active compounds read low 1 | S. cerevisiae deletion strains, locus YNL183C, strain NPR1, active compounds read low 0.943 | S. cerevisiae deletion strains, locus YNL209W, strain ssb2, active compounds read low 1.01 | S. cerevisiae deletion strains, locus YNL233W, strain BNI4, active compounds read low 1.02 | S. cerevisiae deletion strains, locus YNL248C, strain rpa49, active compounds read low 1.06 | S. cerevisiae deletion strains, locus YNL250W, strain rad50, active compounds read low 1.01 | S. cerevisiae deletion strains, locus YNL271C, strain bni1, active compounds read low 1 | S. cerevisiae deletion strains, locus YNL298W, strain CLA4, active compounds read low 1 | S. cerevisiae deletion strains, locus YNL307C, strain MCK1, active compounds read low 0.989 | S. cerevisiae deletion strains, locus YNL322C, strain KRE1 (second series), active compounds read low 1.01 | S. cerevisiae deletion strains, locus YNL322C, strain KRE1, active compounds read low 1 | S. cerevisiae deletion strains, locus YNR049C, strain mso1, active compounds read low 1.01 | S. cerevisiae deletion strains, locus YNR052C, strain pop2, active compounds read low 0.981 | S. cerevisiae deletion strains, locus YOL006C, strain TOP1, active compounds read low 1.01 | S. cerevisiae deletion strains, locus YOL012C, strain htz1 0.906 | S. cerevisiae deletion strains, locus YOL147C, strain pex11, active compounds read low 0.988 | S. cerevisiae deletion strains, locus YOR001W, strain rrp6, active compounds read low 0.976 | S. cerevisiae deletion strains, locus YOR061W, strain CKA2, active compounds read low 0.997 | S. cerevisiae deletion strains, locus YOR069W, strain VPS5, active compounds read low 1 | S. cerevisiae deletion strains, locus YOR070C, strain gyp1, active compounds read low 1.01 | S. cerevisiae deletion strains, locus YOR080W, strain dia2, active compounds read low 0.996 | S. cerevisiae deletion strains, locus YOR083W, strain WHI5, active compounds read low 0.98 | S. cerevisiae deletion strains, locus YOR106W, strain vam3, active compounds read low 1.03 | S. cerevisiae deletion strains, locus YOR136W, strain idh2, active compounds read low 1.01 | S. cerevisiae deletion strains, locus YOR144C, strain elg1, active compounds read low 0.979 | S. cerevisiae deletion strains, locus YOR184W, strain ser1, active compounds read low 1.02 | S. cerevisiae deletion strains, locus YOR231W, strain MKK1, active compounds read low 0.998 | S. cerevisiae deletion strains, locus YOR265W, strain rbl2, active compounds read low 1.01 | S. cerevisiae deletion strains, locus YOR270C, strain vph1, active compounds read low 0.896 | S. cerevisiae deletion strains, locus YOR290C, strain snf2, active compounds read low 1.02 | S. cerevisiae deletion strains, locus YOR316C, strain cot1, active compounds read low 0.987 | S. cerevisiae deletion strains, locus YPL051W, strain arl3, active compounds read low 1.02 | S. cerevisiae deletion strains, locus YPL078C, strain atp4, active compounds read low 1.01 | S. cerevisiae deletion strains, locus YPL106C, strain sse1, active compounds read low 1.05 | S. cerevisiae deletion strains, locus YPL240C, strain hsp82, active compounds read low 0.997 | S. cerevisiae deletion strains, locus YPL241C, strain CIN2, active compounds read low 0.992 | S. cerevisiae deletion strains, locus YPL256C, strain CLN2, active compounds read low 0.997 | S. cerevisiae deletion strains, locus YPR119W, strain clb2, active compounds read low 0.981 | S. cerevisiae deletion strains, locus YPR141C, strain kar3, active compounds read low 1.01 | S. cerevisiae deletion strains, locus YPR163C, strain tif3, active compounds read low 0.984 | S. cerevisiae deletion strains, locus YPR167C, strain met16, active compounds read low 1 | S. cerevisiae deletion strains, strain wtn01, active compounds read low 1.01 | S. cerevisiae strains, strain wild type, active compounds read low 1
